Screening results from PubChem BioAssay.
Peg3 prom inh: reduces Peg3 promoter-driven luciferase expression in HeLa; HeLa PEG-Prom luciferase reporter, luminescence, overnight; inhibition, % at 20 µM; actives 1.7% (n = 360,000); AID 588405;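 active = inhibition of at least 50% at 20 µM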
TRPM1 prom inh: MITF TRPM1 promoter inhibition in SK-MEL-5 cells | inhibition, % at 12.5 µM | AID 488899 | actives 0.83% (n = 330,000) | SK-MEL-5 TRPM1 promoter luciferase, 24 h;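 active = mean inhibition across replicates of 60% or more, whatever share of single replicates reaches that level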
PAX8 inh HTS: inhibitors of PAX8 transcriptional activity in RMG-I cells; actives 1.2% (n = 360,000); AID 652154; RMG-I TPO-luciferase reporter, SteadyGlo, 24 h; inhibition, % at 12.6 µM;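 active = mean replicate inhibition at least 60% with every replicate also reaching 60%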;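 note: luciferase light reporting Pax8 driven TPO promoter activity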
HIF-2a inh: inhibitors of HIF-2a | 786-0 RCC cells HIF-2a reporter, luciferase luminescence, overnight | inhibition, % at 18.8 µM | actives 0.72% (n = 360,000);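 active = inhibition of the luminescence signal of 40% or more relative to plate controls, in a single-dose primary screen at 18.75 µM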
Shn3 3UTR inh: inhibitors of Schnurri-3 3'UTR reporter in osteoblasts; Clone20 osteoblast Shn3 3'UTR firefly luciferase, 24 h; inhibition, % at 12.5 µM; actives 0.52% (n = 360,000);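 active = mean inhibition of at least 75% with every replicate also reaching 75%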
EBV LMP1 NFkB: Epstein-Barr LMP1 NF-kappaB reporter inhibition. LMP1-induced NF-kappaB luciferase reporter cells, luminescence. inhibition, % at 12.5 µM. actives 0.69% (n = 350,000); in the data active = inhibition above about 41%
Hits are given with their value; . = inactive; / = no result given. Compounds with a hit are over-represented: about 2.8% of the library has one in this group of screens.

SMILES	Peg3 prom inh	TRPM1 prom inh	PAX8 inh HTS	HIF-2a inh	Shn3 3UTR inh	EBV LMP1 NFkB
COc1ccccc1S(=O)(=O)N[C@@H]1CC[C@@H](CC(=O)N2CCOCC2)O[C@H]1CO	/	/	.	/	/	/
COc1ccc(S(=O)(=O)Nc2ccc3c(c2)C(=O)N([C@H](C)CO)C[C@@H](C)[C@H](CN(C)C(=O)Nc2ccc(C(F)(F)F)cc2)OCCCC[C@@H](C)O3)cc1	/	/	62	/	/	/
O=C(c1ccccc1F)N1CC(=O)N2[C@H](C1)[C@H](c1ccc(C#Cc3ccc(F)cc3)cc1)[C@@H]2CO	/	/	.	/	/	/
CN1CCN(C2=C(Cl)C(=O)c3ccccc3C2=O)CC1	65	100	.	.	.	.
COC(=O)[C@@]12C[C@@H](CC(=O)N3CCN(C(=O)c4ccco4)CC3)C(=O)N(Cc3ccco3)C1=CCC(C)(C)C2	/	/	87	.	/	/
O=C(NCc1cccs1)c1nc2c(nnn2Cc2ccccc2Cl)c(=O)[nH]1	104	76	/	76	.	76
Fc1ccc(SCCc2ccncc2)cc1	.	.	.	.	.	.
Cc1ccc(Sc2c(CO)c(-c3ccccc3)nn2C)cc1	.	.	66	.	.	.
COc1ccc(NC(=O)N(C)C[C@@H]2Oc3c(NS(=O)(=O)c4ccc(C)cc4)cccc3C(=O)N([C@H](C)CO)C[C@@H]2C)cc1	/	/	.	/	/	/
CN1C(=O)C(CC(=O)NC2CCCCC2)SC1=Nc1ccccc1 (stereo not given)	.	.	.	.	.	64
Cc1coc(NC(=O)CSc2nc(-c3ccc(Cl)cc3)cc(C(F)(F)F)c2C#N)n1	60	.	.	.	.	.
O=C(O)C[C@H]1CC[C@H](NC(=O)c2ccncc2)[C@H](CO)O1	/	/	.	/	/	/
COc1ccc(S(=O)(=O)N2CCN(CC(=O)Nc3ccc(C)c(F)c3)CC2)cc1	.	.	/	.	.	50
O=C(C[C@@H]1CC[C@@H]2[C@H](COC[C@H](O)CN2C(=O)Nc2ccc(Cl)c(Cl)c2)O1)NCc1ccc(F)cc1	/	/	.	/	/	/
CCN(CC)C(=O)c1sc(NC(=O)Cc2cccs2)c(C#N)c1C	.	.	/	.	.	.
NS(=O)(=O)c1ccc(CCNC(=O)c2ccncc2)cc1	.	.	.	.	.	.
COc1ccc(-c2nn(-c3ccccc3)cc2C(=O)N2CCOCC2)cc1	.	.	/	.	.	.
COC(=O)C[C@H]1CC[C@H]2[C@H](COc3ccc(NC(=O)Nc4cccc(C)c4)cc3C(=O)N2C)O1	/	/	.	/	/	/
CCOC(=O)c1c(C)oc2cc(Cl)c(O)c(CN(C)C)c12	.	.	.	.	.	.
O=C(C[C@H]1C[C@@H]2c3cc(NC(=O)Nc4ccccc4F)ccc3O[C@@H]2[C@@H](CO)O1)NCC(F)(F)F	/	/	.	/	/	/
COC(=O)C[C@@H]1CC[C@@H]2[C@H](COc3ccc(NC(=O)C4CCOCC4)cc3C(=O)N2C)O1	/	/	.	/	/	/
CC(C)(C)OC(=O)NCCCCCc1cn([C@@H](CO)C(=O)NCCCCCCCCCCC(=O)N2CCN(C(=O)OC(C)(C)C)CC2)nn1	93	.	.	.	.	.
O=C(NCCc1c[nH]c2ccccc12)c1ccc([N+](=O)[O-])o1	.	/	71.7	.	.	.
C[C@@H]1CN([C@@H](C)CO)C(=O)Cc2cc(NC(=O)C3CCCCC3)ccc2O[C@@H]1CN(C)S(=O)(=O)c1cccs1	/	/	.	/	/	/
O=C(CN(Cc1cccs1)C(=O)CNS(=O)(=O)c1ccccc1)NCc1ccco1	.	.	/	.	.	90
SMILES	Peg3 prom inh	TRPM1 prom inh	PAX8 inh HTS	HIF-2a inh	Shn3 3UTR inh	EBV LMP1 NFkB
Cc1nn(-c2ccc3ccccc3c2)c(=O)c2ccccc12	.	.	.	.	.	.
Cc1ccc(NC(=O)C(=O)Nc2ccccn2)cc1	.	.	.	.	.	56.1
CC(C)C#Cc1ccc2c(c1)O[C@@H](CN(C)Cc1ccccn1)[C@H](C)CN([C@@H](C)CO)S2(=O)=O	/	/	.	/	/	/
CCN(CC)S(=O)(=O)c1ccc(C)c(NC(=S)N2CCN(C/C=C/c3ccccc3)CC2)c1	.	.	.	.	88.0	.
COc1ccc(Cl)cc1NC(=O)CN(C)S(=O)(=O)c1cccs1	.	.	.	.	.	46.6
COc1ccc(NC(=O)CSc2nc(-c3ccc(C)cc3)cc(C(F)(F)F)c2C#N)cc1	.	.	.	.	.	.
C[C@H](CO)N1C[C@H](C)[C@H](CN(C)C(=O)Nc2ccc(F)cc2)Oc2ncc(C#CC(C)(C)O)cc2C1=O	/	/	.	/	/	/
CC(=O)/C=C/c1ccc2ccccc2n1	103	.	/	.	.	.
Cc1nc(NCCN2CCOCC2)c2nnn(Cc3ccccc3Cl)c2n1	.	.	/	.	.	.
O=C(CCCN1C(=O)/C(=C/c2cccc(Br)c2)SC1=S)Nc1ccccn1	62	.	110	66	.	.
COc1ccccc1N1CCN(Cc2ccc(O)c3ncccc23)CC1	.	87.8	/	.	88.3	72.7
COc1ccc2nc(N)sc2c1	.	.	/	.	.	.
CCC(=O)OCOc1ccc(/C=C2/CCC(CN(C)C)C2=O)cc1 (stereo not given)	100	67	.	93	.	.
O=C(Cn1cnc2c(nnn2-c2ccccc2)c1=O)NCc1ccco1	.	.	.	.	.	87
N#C[C@H]1[C@@H](c2ccccc2-c2ccccc2F)[C@H](CO)N1C(=O)C1CC1	/	/	.	/	/	/
Cn1cnc(S(=O)(=O)N2CC[C@@H]3[C@@H](CO)Nc4ccc(-c5cccc(F)c5)cc4[C@@H]32)c1	/	/	.	/	/	/
CCc1ccc(CN(C)C(=O)CCc2nc3ccccc3n(-c3ccc(OC)cc3)c2=O)cc1	57	.	.	.	.	.
COc1ccc(-c2cc(C(F)(F)F)c(C#N)c(SCC(=O)Nc3nc(C)co3)n2)cc1	57	.	/	.	.	.
